Experimental data: PubChem BioAssay (NCATS)
Inconclusive results are not listed. Activity calls are given as the source filed them. The call rests on the fitted dose curve; in most records, active means well fitted cell-killing curve with a large enough effect; inconclusive means small, poorly fitted or top-dose-only effect, or effect the other way; inactive means flat fitted curve, though single readings scatter.

Legend:
Assay in all cases: Primary qHTS to identify gynecologic anti-cancer compounds using libraries of approved drugs and bioactive compounds (AID 1345084); further: nearly all actives have a fitted effect of over 55% in size
[1] = test system: Es-2; conditions: Gynecologic cancer cell panel viability, ATPlite luminescence, 48 h; series mostly up to 57.5 µM
Summary of the method: (§1)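 Five-point cytotoxicity, 48 h drug exposure at 37 C, 5% CO2, on cells seeded 16 h beforehand. ATP content read by ATPlite luminescence.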

[2] = test system: HeLa; conditions: Gynecologic cancer cell panel viability, ATPlite luminescence, 48 h; series mostly up to 57.5 µM
Summary of the method: as §1

[3] = test system: Hek293T; conditions: Gynecologic cancer cell panel viability, ATPlite luminescence, 48 h, control line for the selectivity index; series mostly up to 57.5 µM
Summary of the method: as §1

[4] = test system: JEG-3; conditions: Gynecologic cancer cell panel viability, ATPlite luminescence, 48 h; series mostly up to 57.5 µM
Summary of the method: as §1

[5] = test system: OV90; conditions: Gynecologic cancer cell panel viability, ATPlite luminescence, 48 h; series mostly up to 57.5 µM
Summary of the method: as §1

[6] = test system: PA-1; conditions: Gynecologic cancer cell panel viability, ATPlite luminescence, 48 h; series mostly up to 57.5 µM
Summary of the method: as §1

[7] = test system: SKOV3; conditions: Gynecologic cancer cell panel viability, ATPlite luminescence, 48 h; series mostly up to 57.5 µM
Summary of the method: as §1

[8] = test system: Tov-21-G; conditions: Gynecologic cancer cell panel viability, ATPlite luminescence, 48 h; series mostly up to 57.5 µM
Summary of the method: as §1

[9] = test system: Tov112D; conditions: Gynecologic cancer cell panel viability, ATPlite luminescence, 48 h; series mostly up to 57.5 µM
Summary of the method: as §1
On the % scale 0 is the no-effect control and ±100 the full control effect.

Cc1cc(O)c(C(C)C)cc1O[C@@H]1O[C@H](CO)[C@@H](O)[C@H](O)[C@H]1O
inactive: Potency [1] | Potency [2] | Potency [3] | Potency [4] | Potency [5] | Potency [6] | Potency [7] | Potency [8] | Potency [9]

C/C=C/C1=CC2=CC(=O)C(C)(O)C(OC(=O)c3c(C)cc(O)cc3O)C2CO1 (stereo not drawn)
inactive: Potency [1] | Potency [2] | Potency [3] | Potency [4] | Potency [5] | Potency [6] | Potency [7] | Potency [8] | Potency [9]

CC(=O)O[C@H](C[C@@H](C)[C@H]1C(=O)[C@H](O)[C@@]2(C)[C@@H]3CCC4C(C)(C)[C@@H](O[C@@H]5OC[C@H](O)[C@H](O)[C@H]5O)CC[C@@]45C[C@@]35CC[C@]12C)[C@@H]1OC1(C)C (stereo partly drawn)
inactive: Potency [1] | Potency [2] | Potency [3] | Potency [4] | Potency [5] | Potency [6] | Potency [7] | Potency [8] | Potency [9]

CC1=CC(=O)CC(C)(CO[C@@H]2O[C@H](CO)[C@@H](O)[C@H](O)[C@H]2O)C1(O)/C=C/C(C)=C/C(=O)O (stereo partly drawn)
inactive: Potency [1] | Potency [2] | Potency [3] | Potency [4] | Potency [5] | Potency [6] | Potency [7] | Potency [8] | Potency [9]

COc1ccc2c(c1)O[C@H](O[C@@H]1O[C@H](CO)[C@@H](O)[C@H](O)[C@H]1O)C(=O)N2
inactive: Potency [1] | Potency [2] | Potency [3] | Potency [4] | Potency [5] | Potency [6] | Potency [7] | Potency [8] | Potency [9]

O=C(/C=C/c1ccc(O)cc1)OCC1=C[C@@H](O)[C@@H]2C=CO[C@@H](O[C@@H]3O[C@H](CO)[C@@H](O)[C@H](O)[C@H]3O)[C@H]12
inactive: Potency [1] | Potency [2] | Potency [3] | Potency [4] | Potency [5] | Potency [6] | Potency [7] | Potency [8] | Potency [9]

C=C1[C@H]2CC[C@]3(O)[C@@](CC[C@@H]4[C@](C)(C(=O)O)CCC[C@]43C)(C2)[C@H]1OC(=O)/C(C)=C\C
inactive: Potency [1] | Potency [2] | Potency [3] | Potency [4] | Potency [5] | Potency [6] | Potency [7] | Potency [8] | Potency [9]

C[C@@H]1CC[C@H]2C(C)(C)[C@H](O)[C@H](O)C[C@]2(C)[C@@]12Cc1c(O)cc3c(c1O2)CNC3=O
inactive: Potency [1] | Potency [2] | Potency [3] | Potency [4] | Potency [5] | Potency [6] | Potency [7] | Potency [8] | Potency [9]

CN(C)c1cccc(-c2c3c(=O)n(-c4ccccc4Cl)[nH]c3cc(=O)n2C)c1
inactive: Potency [1] | Potency [2] | Potency [3] | Potency [4] | Potency [5] | Potency [6] | Potency [7] | Potency [8] | Potency [9]

COC(=O)C1(Cc2ccc(O)cc2)OC(=O)C(OC)=C1c1ccc(O)cc1 (stereo not drawn)
inactive: Potency [1] | Potency [2] | Potency [3] | Potency [4] | Potency [5] | Potency [6] | Potency [7] | Potency [8] | Potency [9]

C[C@@H](OC(=O)/C=C/c1ccc(O)cc1)C1=C[C@]2(C=C[C@@H]3C(C(=O)O)=CO[C@@H](O[C@@H]4O[C@H](CO[C@@H]5O[C@H](CO)[C@@H](O)[C@H](O)[C@H]5O)[C@@H](O)[C@H](O)[C@H]4O)[C@@H]32)OC1=O
inactive: Potency [1] | Potency [2] | Potency [3] | Potency [4] | Potency [5] | Potency [6] | Potency [7] | Potency [8] | Potency [9]

CCNC(=O)CCC/C=C\C[C@@H]1[C@@H](/C=C/C(O)CCc2ccccc2)[C@@H](O)C[C@@H]1O (stereo partly drawn)
inactive: Potency [1] | Potency [2] | Potency [3] | Potency [4] | Potency [5] | Potency [6] | Potency [7] | Potency [8] | Potency [9]

CC1=CCC2C(C)(CO)CCCC2(CO)C1CO (stereo not drawn)
inactive: Potency [1] | Potency [2] | Potency [3] | Potency [4] | Potency [5] | Potency [6] | Potency [7] | Potency [8] | Potency [9]

CC(C)=CC/C=C(/C)[C@H]1CC[C@]2(C)[C@@H]1[C@H](O)CC1[C@@]3(C)CC[C@H](O)C(C)(C)[C@@H]3[C@@H](O[C@@H]3O[C@H](CO)[C@@H](O)[C@H](O)[C@H]3O[C@@H]3O[C@@H](C)[C@H](O)[C@@H](O)[C@H]3O)C[C@]12C (stereo partly drawn)
inactive: Potency [1] | Potency [2] | Potency [3] | Potency [4] | Potency [5] | Potency [6] | Potency [7] | Potency [8] | Potency [9]

CC1(C)CC[C@]2(C(=O)O[C@@H]3O[C@H](CO)[C@@H](O)[C@H](O)[C@H]3O)CC[C@]3(C)C(=CCC4[C@@]5(C)C[C@@H](O)[C@H](O)C(CO)(CO)C5CC[C@]43C)C2[C@@H]1O (stereo partly drawn)
inactive: Potency [1] | Potency [2] | Potency [3] | Potency [4] | Potency [5] | Potency [6] | Potency [7] | Potency [8] | Potency [9]

C[C@@H]1O[C@@H](O[C@H]2[C@H](O[C@H]3CO[C@@H](O[C@H]4CC[C@@]5(C)C(CC[C@]6(C)C5CC[C@]57OC[C@@]8(CC[C@](C)(CO)CC85)[C@H](O)C[C@]76C)C4(C)C)[C@H](O[C@@H]4O[C@H](CO)[C@@H](O)[C@H](O)[C@H]4O)[C@H]3O)O[C@H](CO)[C@@H](O)[C@@H]2O)[C@H](O)[C@H](O)[C@H]1O (stereo partly drawn)
inactive: activity change, negative = cytotoxicity [1] -8.3% [at 11.6 µM] | activity change, negative = cytotoxicity [2] 0% [at 11.6 µM] | activity change, negative = cytotoxicity [3] 0.0587% [at 11.6 µM] | activity change, negative = cytotoxicity [4] -0.317% [at 11.6 µM] | activity change, negative = cytotoxicity [5] 0.0764% [at 11.6 µM] | activity change, negative = cytotoxicity [6] 4.72% [at 11.6 µM] | activity change, negative = cytotoxicity [7] 20.5% [at 11.6 µM] | activity change, negative = cytotoxicity [8] -1.65% [at 11.6 µM] | activity change, negative = cytotoxicity [9] -8.07% [at 11.6 µM]

O=C(C1CC1)N1CC[C@@H](Cc2n[nH]c(=O)n2-c2ccc(-c3ccc4occc4c3)cc2)C1
inactive: Potency [1] | Potency [2] | Potency [3] | Potency [4] | Potency [5] | Potency [6] | Potency [7] | Potency [8] | Potency [9]
